Screens as filed in PubChem BioAssay.
Bfl-1 A1 inh: inhibitors of the anti-apoptotic protein A1, read as caspase activation; MEF A1-2A-BIM cells, Caspase-Glo 3/7 luminescence, 3 h; percent of clofoctol response, vehicle zero; 330,000 tested, 0.066% active; AID 2462; caspase activation, % (concentration not given with the values);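 active means over half of replicate activation scores above 10%, or exactly half above 10 with the replicate mean above 10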
A3G deaminase: inhibitors of human APOBEC3G DNA deaminase | Q9HC16 | recombinant A3G, ssDNA deamination FAM/TAMRA fluorescence | inhibition, % at 20 µM | 330,000 tested, 0.28% active;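 active means inhibition of at least 40% at 20 µM, with no more than 30% in the related APOBEC3A deaminase screen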;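 further: plate controls were DMSO wells with A3G for no effect and wells lacking A3G enzyme for full effect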
MIN6 prolif: MIN6 beta-cell proliferation induction; 330,000 tested, 0.29% active; AID 2380; proliferation, % at 10 µM; MIN6 cells proliferation, ATPlite luminescence, 48 h; cells starved in 0.2% serum; 100% = growth in 10% serum;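 active means compounds whose signal lies at least 3.5 SD above the mean of all wells on their plate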;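 further: 0% = DMSO-treated cells in low-serum medium and 100% = 10% serum control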
APOBEC3A inh: inhibitors of human APOBEC3A DNA deaminase; recombinant A3A, FAM/TAMRA ssDNA deamination fluorescence; inhibition, % at 20 µM; 330,000 tested, 0.41% active;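 active means at least 40% inhibition at 20 µM here, with at most 30% in a related deaminase screen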;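 further: plate controls were A3A with DMSO for no effect and wells lacking A3A enzyme for full effect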
Target sequence (P31941 whole entry, looked up): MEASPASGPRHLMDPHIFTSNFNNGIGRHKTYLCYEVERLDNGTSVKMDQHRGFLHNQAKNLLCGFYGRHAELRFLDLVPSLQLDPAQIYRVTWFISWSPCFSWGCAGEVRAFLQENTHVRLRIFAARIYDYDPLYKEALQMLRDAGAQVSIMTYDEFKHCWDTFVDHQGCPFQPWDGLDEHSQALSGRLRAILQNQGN
APOBEC3G confirm: confirmation of human APOBEC3G DNA deaminase inhibitors | shares compounds with A3G deaminase | recombinant A3G ssDNA deaminase, UDG/FAM-TAMRA fluorescence | inhibition, % at 20 µM | 890 tested, 72% active | AID 493152;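 active means inhibition reaching a set limit in any replicate at 20 µM, the limit being 80% of the first screen's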
UDG A3G counter: E. coli UDG inhibition in APOBEC3G counter-screen. shares compounds with A3G deaminase. UDG counterscreen, FAM/TAMRA oligo fluorescence. inhibition, % at 20 µM. 710 tested, under 10 active;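 active means compounds giving 40% or more inhibition at 20 µM in any one of the three replicates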;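 further: plate controls were DMSO wells with UDG and oligo for no effect and DMSO wells lacking both for full effect; inhibitors lower the FAM signal released by uracil excision and alkaline cleavage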
Target sequence (P12295 whole entry, looked up): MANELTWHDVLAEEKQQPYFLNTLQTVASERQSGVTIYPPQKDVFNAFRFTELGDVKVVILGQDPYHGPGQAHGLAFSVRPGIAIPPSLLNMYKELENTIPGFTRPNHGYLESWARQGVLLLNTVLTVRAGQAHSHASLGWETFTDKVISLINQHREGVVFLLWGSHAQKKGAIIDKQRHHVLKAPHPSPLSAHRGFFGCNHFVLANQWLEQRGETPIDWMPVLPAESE
Numbers without * were called inactive. Most compounds without a hit are left out; they make up all but 1.1% or so of the library.

c1cc(SSc2ccncc2)ccn1 was read as Bfl-1 A1 inh 0, A3G deaminase 65*, MIN6 prolif -7, APOBEC3A inh 5 and APOBEC3G confirm 71*.
Screening Cc1nnn(-c2nonc2N)c1C(=O)N/N=C/c1ccccc1O returned Bfl-1 A1 inh 0, A3G deaminase 44*, MIN6 prolif -2, APOBEC3A inh 24, APOBEC3G confirm 40* and UDG A3G counter 3.
Screening CCOC(=O)c1nn(-c2ccccc2)c(=O)c2c(N)scc12 returned Bfl-1 A1 inh 1, A3G deaminase 34, MIN6 prolif 0 and APOBEC3A inh 5.
`CCN(C(=O)COC(=O)c1cc2c(s1)CCCCC2)C1CCS(=O)(=O)C1` (stereo not drawn) gave Bfl-1 A1 inh -1, A3G deaminase -7, MIN6 prolif 0 and APOBEC3A inh 0.
Screening CCOc1cc(/C=C/c2cccc[n+]2C)ccc1O returned Bfl-1 A1 inh 0, A3G deaminase 32, MIN6 prolif 0 and APOBEC3A inh 81.
For CCOC(=O)CC[C@H](NC(=O)Cn1cnc2c(SC)nc(N)nc21)C(=O)OCC the results were Bfl-1 A1 inh 0, A3G deaminase -1, MIN6 prolif -5 and APOBEC3A inh 0.
Screening c1ccc(OCc2nnc3sc(-c4cccs4)nn23)cc1 returned Bfl-1 A1 inh 1, A3G deaminase 67*, MIN6 prolif -1, APOBEC3A inh 4, APOBEC3G confirm 34* and UDG A3G counter -36.
`O=C1c2c(O)cccc2Cc2cccc(O)c21` gave Bfl-1 A1 inh 0, A3G deaminase 67*, MIN6 prolif -4, APOBEC3A inh 11, APOBEC3G confirm 78* and UDG A3G counter -5.
C[N+](C)(C)CCCCCC[N+](C)(C)C was read as Bfl-1 A1 inh inconclusive, A3G deaminase -7, MIN6 prolif -2 and APOBEC3A inh -1.
Screening Cc1ccc(-c2cc(C(=O)Nc3cccnc3)c3ccccc3n2)o1 returned Bfl-1 A1 inh -1, A3G deaminase 50*, MIN6 prolif -5, APOBEC3A inh 25, APOBEC3G confirm 36* and UDG A3G counter -5.
Screening CS(=O)(=O)c1nc([N+](=O)[O-])nn1CCCc1ccccc1 returned Bfl-1 A1 inh -1, A3G deaminase -2, MIN6 prolif -4 and APOBEC3A inh 1.
CCCCCC(=O)N(O)C1CC(=O)N(c2ccccc2)C1=O (stereo not drawn) was read as Bfl-1 A1 inh 1, A3G deaminase 42*, MIN6 prolif -5, APOBEC3A inh 0, APOBEC3G confirm 43* and UDG A3G counter 7.
`CCOC(=O)c1sc(N/N=C/c2ccccc2)nc1C` gave Bfl-1 A1 inh 0, A3G deaminase 53*, MIN6 prolif 0, APOBEC3A inh 2, APOBEC3G confirm 64* and UDG A3G counter 2.
NNc1cc(C(=O)O)ccc1Cl was read as Bfl-1 A1 inh 0, A3G deaminase 40*, MIN6 prolif -3, APOBEC3A inh -3, APOBEC3G confirm 20 and UDG A3G counter -2.
`COC(=O)[C@]1(C)N[C@H](CN(C)C(=O)COc2ccccc2)[C@@H]2C(=O)N(C)C(=O)[C@@H]21` gave A3G deaminase 74*, MIN6 prolif -1, APOBEC3A inh 0 and APOBEC3G confirm 3.
COc1cccc(Nc2n[nH]c(=S)s2)c1 was read as Bfl-1 A1 inh -1, A3G deaminase 58*, MIN6 prolif 0, APOBEC3A inh 1, APOBEC3G confirm 63* and UDG A3G counter 2.
Screening O=C1C2C3C=CC(CO)(O3)C2C(=O)N1c1ccccc1-c1ccccc1 (stereo not drawn) returned Bfl-1 A1 inh 2, A3G deaminase 60*, MIN6 prolif -5, APOBEC3A inh -3, APOBEC3G confirm 69* and UDG A3G counter 2.
CCCCCn1c(=O)c2ccccc2n2c(=S)[nH]nc12 was read as Bfl-1 A1 inh 0, A3G deaminase 43*, MIN6 prolif -3, APOBEC3A inh -6, APOBEC3G confirm 76* and UDG A3G counter -1.
CCOc1cc(-c2noc(-c3ccncc3)n2)cc(Br)c1OC was read as Bfl-1 A1 inh 0, A3G deaminase -5, MIN6 prolif 0 and APOBEC3A inh -2.
`COc1ccc(OC)c(-n2c(-c3ccccc3)n[nH]c2=S)c1` gave Bfl-1 A1 inh 0, A3G deaminase 22, MIN6 prolif 4 and APOBEC3A inh -3.
Screening Cc1ccc(N2C(=O)CC(N3CCN/C3=C3\CC/C(=C\c4ccccc4)C3=O)C2=O)cc1 (stereo not drawn) returned Bfl-1 A1 inh 0, A3G deaminase -4, MIN6 prolif -4 and APOBEC3A inh 1.
For COc1ccc(NC(=O)c2ccc(OCC3CCCO3)cc2)cc1Cl (stereo not drawn) the results were A3G deaminase -10, MIN6 prolif -2 and APOBEC3A inh -7.
`COc1ccc(/C=C/C2=Nc3ccccc3NC(C)(C)C2)cc1OC` gave Bfl-1 A1 inh -1, A3G deaminase 0, MIN6 prolif -3 and APOBEC3A inh -3.
Cc1ccc(/C=N/NC(=O)c2ccc(Br)o2)s1 was read as Bfl-1 A1 inh 0, A3G deaminase 59*, MIN6 prolif 0, APOBEC3A inh -1, APOBEC3G confirm -3 and UDG A3G counter 2.
For CCCCOc1ccc(C(=O)N2CCN(CC(=O)Nc3ccc(C)cc3)CC2)cc1OC the results were Bfl-1 A1 inh 0, A3G deaminase -3, MIN6 prolif -1 and APOBEC3A inh -4.
For CCc1ccc(NC(=O)CSc2nc(=O)n(CCCN(C)C)c3c2CCC3)cc1 the results were Bfl-1 A1 inh 0, A3G deaminase 65*, MIN6 prolif -2, APOBEC3A inh -1, APOBEC3G confirm -7 and UDG A3G counter 1.
Screening COc1ccc(N(CC(=O)NCCc2ccccc2)C(=O)c2csnn2)cc1 returned Bfl-1 A1 inh 0, A3G deaminase -5, MIN6 prolif -1 and APOBEC3A inh -2.
Screening S=c1[nH]nc(-c2ccccn2)n1/N=C/c1ccc(Cl)cc1 returned Bfl-1 A1 inh 0, A3G deaminase 50*, MIN6 prolif 1, APOBEC3A inh -6, APOBEC3G confirm 82* and UDG A3G counter -4.
`Cc1ccc(OCCC(=O)N(CCC(C)C)c2c(N)n(Cc3ccccc3)c(=O)[nH]c2=O)cc1` gave Bfl-1 A1 inh 0, A3G deaminase -10, MIN6 prolif -5 and APOBEC3A inh -3.
For O=C(CSc1ccccc1)Nc1nnc(COc2ccc(Cl)cc2)s1 the results were Bfl-1 A1 inh -1, A3G deaminase 44*, MIN6 prolif -4, APOBEC3A inh 7, APOBEC3G confirm 58* and UDG A3G counter -6.
S=c1[nH]nc(Cc2n[nH]c(=S)n2-c2ccccc2)n1-c1ccccc1 was read as Bfl-1 A1 inh 0, A3G deaminase -3, MIN6 prolif -3 and APOBEC3A inh -4.
